In PubChem BioAssay AID1845225 (National Center for Advancing Translational Sciences (NCATS), 2023):
Results filed as inconclusive are left out. Activity calls are given as the source filed them. Calls follow the shape of the dose curve; as a rule, active = well fitted curve in the direction sought with a large enough effect; inconclusive = small, poorly fitted or top-dose-only effect, or effect the other way, or another doubt; inactive = no such curve, though single readings can be large or run the other way.

Test: Confirmatory redox qHTS assay for identification of artifact compounds.
Conditions: Amplex Red/HRP redox cycling with DTT, fluorescence; series mostly up to 39 µM
Method in brief: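 Amplex Red (25 uM final) and HRP (250 mU/mL final) in HBSS, compound 15 min, then 250 uM DTT final 30 min, room temperature, dark; fluorescence 525/598 nm, normalized to DMSO and 10 uM DA3003, Hill fitted.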

outcome, inactive:
O=S(=O)(c1ccc(Cl)cc1)N1CCC(c2ccncc2)CC1, O=C(Nc1nnc(S(=O)(=O)N2CCCC2)s1)c1ccccc1Cl, Cc1cc(C)nc(NC(=S)N2CCN(c3ccc(F)c(F)c3F)CC2)c1, O=C1c2ccccc2C(=O)N1c1cnc2ccccc2c1, CC(C)c1nn2c(=O)cc(COC(=O)c3cccc(NC(=O)COc4ccc(F)cc4)c3)nc2s1, Oc1ccc(CNc2cccc(F)c2F)c2cccnc12, O=C(Nc1nnc(-c2ccccc2)s1)c1ccc(S(=O)(=O)N2CCCC2)cc1, CCOC(=O)Cc1cccc(-c2cc(CCCCCCc3ccc(O[C@H]4O[C@H](COC(C)=O)[C@@H](OC(C)=O)[C@H](OC(C)=O)[C@@H]4OC(C)=O)c(-c4cccc(CC(=O)OCC)c4)c3)ccc2O[C@H]2O[C@H](COC(C)=O)[C@@H](OC(C)=O)[C@H](OC(C)=O)[C@@H]2OC(C)=O)c1, CC(NC(=O)CSc1nc(-c2ccccc2F)nc2cc(=O)[nH]n12)c1nc2ccccc2n1C (stereo not given), COc1cc(OC)c(NC(=O)C(c2ccccc2)N2Cc3ccccc3C2=O)cc1Cl (stereo not given), COc1ccc(CCNC(=O)Cn2ncc3c(C)n(Cc4ccccc4F)c(C)c3c2=O)cc1OC, O=C(NNCNNC(=O)c1ccncc1)c1ccncc1, CCc1ccc(CN(Cc2ccco2)C(=O)c2ccc(OC)cc2)cc1, O=C(CCn1c(=O)c2cccn2c2cccnc21)N1CCN(c2ccccc2F)CC1, Cc1ccccc1S(=O)(=O)Nc1cnccc1C(=O)Nc1nc(-c2ccccc2)cs1, O=C1c2oc3ccc(F)cc3c(=O)c2C(c2cccc([N+](=O)[O-])c2)N1CCCN1CCOCC1 (stereo not given), O=C(CSc1nnc2scc(-c3ccc(Cl)cc3)n12)Nc1cccc(C(F)(F)F)c1, COc1cc2c(NC3CCN(C(C)C)CC3)nc(C3CCCCC3)nc2cc1OCCOCCN(C)C, COc1ccc(Cn2c(SCc3ccc(C(=O)NC4CCCCC4)cc3)nc3ccncc32)cc1, O=C(CN1C(=O)CCn2nc(-c3ccccc3)cc21)NCc1ccc(Cl)cc1, Cc1cccc(N2CCN(CCCNC(=O)c3nnc(Cc4c(F)cccc4Cl)o3)CC2C)c1 (stereo not given), CC(C)=CCC/C(C)=C/C=O, COc1ccc(NC(=O)N(Cc2nnc3n2CCCCC3)c2ccc(OC)c(Cl)c2)cc1, Cc1cccc(C(=O)NCCc2nc3ccccc3n2CCC(C)C)c1, COc1ccc(C(CNC(=O)c2oc3cc(C)c(C)cc3c2C)N2CCCCC2)cc1 (stereo not given), COc1cc2c3cc1OCc1c(O)c(OC)cc4c1C(Cc1ccc(cc1)Oc1cc(ccc1O)CC3N(C)CC2)N(C)CC4 (stereo not given), O=C(NCCSc1c(-c2ccc(Br)cc2)[nH]c2ccccc12)c1ccc(S(=O)(=O)N2CCOCC2)cc1, Cc1ccc(-c2nc3scc(CCNS(=O)(=O)c4ccc(F)c(C)c4)n3n2)cc1, COC(=O)c1ccccc1NC(=O)[C@H]1O[C@@H]2OC(C)(C)O[C@@H]2[C@H]2OC(C)(C)O[C@H]21, CC(C)C[C@H](NC(=O)[C@@H](Cc1c[nH]c2ccccc12)NC(=O)[C@H](Cc1ccc(O)cc1)NC(=O)[C@H](CO)NC(=O)[C@H](Cc1c[nH]c2ccccc12)NC(=O)[C@H](Cc1cnc[nH]1)NC(=O)[C@@H]1CCC(=O)N1)C(=O)N[C@@H](CCCN=C(N)N)C(=O)N1CCC[C@@H]1C(=O)NCC(N)=O, Cc1ccc(C)c(N2CCN(S(=O)(=O)c3cc(Br)cc4c3N(C(=O)C3CC3)CC4)CC2)c1, O=C(NCCC1=CCCCC1)c1ccc2c(c1)N(Cc1cccc(Cl)c1)C(=O)c1ccccc1S2=O (stereo not given), COC(=O)c1c(OCc2ccccn2)cc(=O)n2c1CCN(C(=O)c1n[nH]c3c1CCCC3)CC2, CCOc1ccc(CCNC(=O)c2cnc3c(-c4ccccc4)c(C)nn3c2C)cc1OCC, O=C(NCCc1csc(-c2cccc(F)c2)n1)C(=O)Nc1cc(F)ccc1F, Cc1ccc(Cl)cc1N1C(=O)N(Cc2ccc(C#N)cc2)c2ccccc2S1(=O)=O, CN(C(=O)CSc1nc2ccc(NC(=O)c3cccs3)cc2s1)c1ccccc1, CC(C)Oc1ccc(C(=O)N2CCC(c3nc4ccccc4s3)CC2)cc1, COc1ccc(N2C(=O)c3ccccc3C2=O)cc1, CCOc1ccc(OCC)c(NS(=O)(=O)c2c(C)[nH]c(=O)[nH]c2=O)c1
